# Inconclusive results are not listed. A call without a number means that no potency is given here. The source made the active and inactive calls. Calls follow the shape of the dose curve; as a rule, active = well fitted activation curve with a large enough effect in the signal ratio in the repeat runs (not every such curve was filed as active); inconclusive = weak or mixed curves, or effect the other way; inactive = flat fitted curve, though single readings scatter; the % refers to the signal ratio. Non-standard residues stand in square brackets, D forms with d. Residues, ends and D or L forms follow the SMILES beside them. *: point of attachment. Sta = CC(C)C[C@H](N)[C@@H](O)CC(=O)O; Isovaleryl = CC(C)CC(=O)*
# Test: qHTS assay to identify small molecule agonists of the endoplasmic reticulum stress response signaling pathway (AID 1159516)
# Details: ESRE-bla HeLa, ER stress beta-lactamase reporter, 5 h; series mostly up to 61 µM
# From the text: National Center for Advancing Translational Sciences [NCATS]
# NIH Chemical Genomics Center [NCGC]
# U.S. Environmental Protection Agency [EPA]
# National Institutes of Environmental Health Sciences [NIEHS]
# National Toxicology Program [NTP]
# U.S. Food and Drug Administration [FDA]
# Endoplasmic Reticulum (ER) plays an important role in cellular signaling, protein folding/maturation, stress response, lipid biosynthesis, calcium storage and release etc. Under stress conditions, proteins in ER misfold or unfold, and leading to the expression of ER stress responsive genes. ER stress has been associated with a variety of pathophysiological conditions such as cancer, inflammation, neurodegenerative diseases, diabetes, ischemic heart disease etc. To identify the compounds that induce ER stress response, an ER stress reporter cell line, CellSensor ESRE-bla HeLa (Life Technologies, Carlsbad, CA) containing a beta-lactamase reporter gene under control of the Endoplasmic reticulum Stress Response Element (ESRE) was used to screen Tox21 10K compound library.
# Tox21 Assay Protocol Summary:
# ESRE-bla HeLa cells were dispensed at 1,500 cells/6 uL of assay medium per well into black wall/clear-bottom 1536-well plates using a Multidrop Combi (ThermoFisher Scientific, Waltham, MA) dispenser. After the assay plates were incubated at 37 C and 5% CO2 for an overnight, 23 nL of compounds dissolved in DMSO, positive controls or DMSO only was transferred to the assay plate by a Pintool station (Kalypsys, San Diego, CA). The assay plates were incubated at 37 C and 5% CO2 for 5 hr. One uL of LiveBLAzer B/G FRET substrate (Life Technologies) was added using a Flying Reagent Dispenser (Aurora Discovery, San Diego, CA) and the plates were incubated at room temperature for 2 hr. Fluorescence intensity (405 nm excitation, 460 nm and 530 nm emissions) was measured using an Envision plate reader (PerkinElmer, Shelton, CT).
# Potency is read from the fitted curve at half-maximal effect.
row,Compound,Potency
1,C=C(C)C(=O)OCCCC,inactive
2,NC[C@H]1O[C@H](O[C@H]2[C@H](O)[C@@H](O[C@H]3O[C@H](CO)[C@@H](O)[C@H](N)[C@H]3O)[C@H](N)C[C@@H]2N)[C@H](N)[C@@H](O)[C@@H]1O,inactive
3,NS(=O)(=O)c1cc2c(cc1C(F)(F)F)NCNS2(=O)=O,inactive
4,CCCCCCCCCCCCCCCC(=O)OC,inactive
5,Nc1cc(S(=O)(=O)O)ccc1O,inactive
6,C[C@@H](CN1CC(=O)NC(=O)C1)N1CC(=O)NC(=O)C1,inactive
7,CC(C)CC(=O)N[C@H](C(=O)N[C@H](C(=O)N[C@@H](CC(C)C)[C@@H](O)CC(=O)N[C@@H](C)C(=O)N[C@@H](CC(C)C)[C@@H](O)CC(=O)O)C(C)C)C(C)C (Isovaleryl-VV[Sta]A[Sta]-OH),inactive
8,O=S(=O)(O)c1ccc(Cl)cc1,inactive
9,CC1=C(O)C(=O)CO1,inactive
10,CC(O)C(CO)C(C)O (stereo not given),inactive
11,CC/C=C\CCCCCCCCCCOC(C)=O,inactive
12,CCCCCCC(=O)c1ccccc1,inactive
13,CC(=O)O[C@@H]1CC2C3CCc4cc(OC(=O)c5ccccc5)ccc4C3CCC2(C)[C@H]1OC(C)=O (stereo not given in full),inactive
14,CCCCNCC,inactive
15,CC/C=C\CCOC(=O)c1ccccc1,inactive
16,CC(C)(C)c1ccc(N)cc1,inactive
17,CC(=O)c1ccc2ccc3ccccc3c2c1,inactive
18,O=C(OOC(=O)c1ccccc1)c1ccccc1,inactive
19,COC(=O)c1ccc(C(=O)O)cc1,inactive
20,N#Cc1cc(NC(=O)C(=O)O)c(Cl)c(NC(=O)C(=O)O)c1,inactive

row,Compound,Potency
1,CC(C)C(C)C,inactive
2,COc1cc(NS(=O)(=O)c2ccc(N)cc2)ncn1,inactive
3,CCO[Si](CC(C)C)(OCC)OCC,inactive
4,N=C(N)S(=O)O,inactive
5,NNC(=O)OCc1ccccc1,inactive
6,C/C=C/C(=O)CCCC,inactive
7,CC(C)(C)C(=O)CC(=O)C(C)(C)C,inactive
8,COc1ccc(Cl)cc1C,inactive
9,c1cc2ccc3ccc4ccc5cccc6c(c1)c2c3c4c56,1740 nM (active)
10,CN(C)c1cc(NC(=O)CNC(C)(C)C)c(O)c2c1C[C@H]1C[C@H]3[C@H](N(C)C)C(=O)C(C(N)=O)=C(O)[C@@]3(O)C(=O)C1=C2O,inactive
11,O=S(=O)(O)c1cc(I)c(O)c2ncccc12,inactive
12,C=CCN(CC=C)CC=C,inactive
13,O=C(O)Cc1c(Cl)ccc(Cl)c1Cl,inactive
14,CCOc1ccccc1OCCN[C@H](C)Cc1ccc(OC)c(S(N)(=O)=O)c1,inactive
15,C=CC(=O)OCCOCCOCC,inactive
16,CC/C=C/CCCCCCCCCCOC(C)=O,inactive
17,NC(=O)CC[C@@H](N)C(=O)O,inactive
18,CCCCS,inactive
19,CNC(=O)c1c(I)c(NC(C)=O)c(I)c(C(=O)O)c1I,inactive
20,CCCCc1ccc(Cl)cc1,inactive
